# Experimental data published in PubChem BioAssay (NCI).
# The panel holds about 79,000 compounds, 15% with a hit somewhere; the sample as a whole holds those more often. A number with no mark means an inactive call. Active and inactive are the calls of the source. No stated cut-off is given here; in the data, active means growth inhibition above about 70%; inactive means the rest.
# Columns and labels:
# [1] = NCI Yeast Anticancer Drug Screen. Data for the rad50 strain (AID 155);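 further: 0% = growth of vehicle-only cultures of the same strain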; settings: S. cerevisiae rad50 strain growth inhibition; at 50.0 µM; active compounds read high
# In short: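 Inhibition values express reduced yeast growth in compound-treated cultures relative to vehicle-treated controls.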
# [2] = NCI Yeast Anticancer Drug Screen. Data for the mec2-1 strain (AID 157); settings: S. cerevisiae mec2-1 strain, at 50.0 µM, active compounds read high
# In short: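 Growth inhibition is read against vehicle-treated controls after compound exposure of the mec2-1 yeast strain, which is defective in DNA damage repair or cell cycle control.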
# [3] = NCI Yeast Anticancer Drug Screen. Data for the sgs1 mgt1 strain (AID 161);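 further: 0% = growth of cultures given vehicle only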; settings: S. cerevisiae sgs1 mgt1 strain, at 50.0 µM, active compounds read high
# In short: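 Compounds are added to genetically altered yeast, and growth is compared with cultures given vehicle alone to give percent inhibition.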
# [4] = NCI Yeast Anticancer Drug Screen. Data for the cln2 rad14 strain (AID 165);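 further: 0% = growth equal to vehicle treated cultures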; settings: S. cerevisiae cln2 rad14 strain, at 50.0 µM, active compounds read high
# In short: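 Growth inhibition, relative to vehicle-treated controls, is the read-out. The test organism is a yeast strain with defined genetic alterations, cln2 rad14.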
# [5] = NCI Yeast Anticancer Drug Screen. Data for the bub3 strain (AID 167); settings: S. cerevisiae bub3 mutant strain, at 50.0 µM, active compounds read high
# In short: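 Steps: expose the mutant yeast strain to compound; grow alongside vehicle-treated cultures; measure growth; express inhibition against the vehicle cultures.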
# [6] = NCI Yeast Anticancer Drug Screen. Data for the mlh1 rad18 strain (AID 175); settings: S. cerevisiae mlh1 rad18 strain growth inhibition; at 50.0 µM; active compounds read high
# In short: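 Cells of a genetically altered yeast strain, deficient in DNA damage repair, were treated with compound. Their growth was then compared with that of vehicle-treated cultures to give inhibition.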
SMILES,growth inhibition [1] [%],growth inhibition [2] [%],growth inhibition [3] [%],growth inhibition [4] [%],growth inhibition [5] [%],growth inhibition [6]
Cc1ccc([N+](=O)[O-])cc1NC(=O)COc1ccc(Cl)cc1Cl,6.25,0.55,13.5,10.2,1.85,1.15%
O=c1cc(CNC2CC3CCC2C3)[nH]c(=O)[nH]1 (stereo not drawn),7.35,-1.2,-4.25,-3.45,0.2,-0.2%
NNC(=O)C(=O)N/N=C1\CCCC1C(=O)CCC(=O)Nc1cccc(Cl)c1 (stereo not drawn),-35.5,-33.4,-32.3,-1.65,-24.1,-30.9%
FCCN(CCF)Cc1ccc2c(c1)OCO2,-4.8,-12.3,2.05,-63.1,-3.1,-7.4%
CC(=O)NC(Cc1ccc(O)cc1)C(=O)O (stereo not drawn),10.8,5.25,-3.4,-19.4,-9.05,-3.45%
COc1ccc2ncc(COC(=O)Nc3ccccc3)c(COC(=O)Nc3ccccc3)c2c1,22,-6.2,11.8,5.65,-7.4,6.1%
N#CC(C#N)C1c2ccccc2Oc2ccccc21,7.1,-8.55,-4.05,-11.6,-4.95,-14.3%
N#CCc1ccccc1C(C#N)C(=O)CCC(=O)C(C#N)c1ccccc1CC#N (stereo not drawn),45.6,26.1,22.6,-28.4,6.75,44.7%
Nc1c([N+](=O)[O-])cc(F)cc1C(F)(F)F,-5.5,-17.6,3.6,-14.9,5.4,6.7%
COC(=O)[C@H]1[C@H]2C[C@@H]3c4[nH]c5ccccc5c4CCN3C[C@H]2C[C@@H](OC(=O)c2cc(OC)c(OC)c(OC)c2)[C@@H]1OC,15.8,-7.35,17.1,5.6,18.5,17.3%
CCCSc1ccc2c3c(cccc13)C(=O)OC2=O,47.5,42.9,46,45.6,57.7,27.5%
C/C(=N/NC(N)=O)c1ccccc1Cl,-3.75,3.5,-14.9,-20.4,-6.7,12.8%
CC(C)(C)NC(NC(C)(C)C)=C(/C=C(/Cl)[N+](=O)[O-])[N+](=O)[O-],-5.5,-21.1,0.45,-10.9,15.9,15.1%
CC(=O)Nc1ccc2ccc3ccccc3c2c1,37,9.25,15.8,-19.1,-4.35,23.7%
Nc1c(C(=O)O)cccc1C(=O)O,5.25,-18.6,-11.7,0.55,4.1,6.75%
CC(=O)c1ccc(N=NN2CCCC2)cc1,30.2,8.35,17.1,31.4,34.2,2.7%
C=CCSc1ncnc2c1c(C#N)cn2C1OC(CO)C(O)C1O (stereo not drawn),22,-21.2,-16.9,17.5,7.25,28.4%
NC(=O)ON=C1CCN(Cc2ccccc2)CC1,30.4,15.4,10.7,18.9,10.2,21.4%
O=C(CCN1CCCC1)c1ccc2ccccc2c1,32.6,49.3,65.9,43.6,59.4,21.6%

SMILES,growth inhibition [1] [%],growth inhibition [2] [%],growth inhibition [3] [%],growth inhibition [4] [%],growth inhibition [5] [%],growth inhibition [6]
CC(C)(C)OC(=O)NC(Cc1ccccc1)C(=O)N[C@H]1c2ccsc2/C(=N/O)[C@H]1O (stereo partly drawn),-9.2,-6.95,3.8,9.15,-4.85,29.9%
CN(C)CC1CCC(CN(C)C)C1=NO (stereo not drawn),13.7,-2.55,-4.1,7.4,-1.5,6.45%
COc1ccc(CCN=C2OCc3ccccc32)cc1OC,36.1,-49.6,-42.6,-18.6,-21.5,-50.7%
Nc1nc(O)c(N)c(=O)[nH]1,-18.2,-16.9,-15.8,-17.8,-4.05,-20.9%
COc1ccc(C(O)CC(O)(C(F)(F)F)C(F)(F)F)cc1 (stereo not drawn),52.7,27.6,35.3,20.3,46,80.8% (active)
CC(=O)OC(C)C(C)Br (stereo not drawn),9.75,4.4,-9.35,-25.1,-13,4.9%
CCc1cccc(C)c1N1C(=O)C(=O)C(c2nc3ccccc3o2)C(=O)C1=O,33.8,17.9,19.7,16,-4.55,34.5%
CC(NC(=O)c1ccccc1)C1CCCCC1 (stereo not drawn),-5.2,-1.85,-1.4,-49.8,-12.7,0.75%
Nc1nc2c(ncn2C2OC(CO)C3OP(=O)(O)OC32)c(=O)[nH]1 (stereo not drawn),-8.5,-5.1,-19.4,-29.4,0.2,-15.8%
CCCCC1(C=O)NC(=O)N(C)C1=O (stereo not drawn),5,2.35,-10.8,5.6,7.2,-9.35%
O=C1CC2C(O)OC(O)C(C1)N2C(=O)OCC(Cl)(Cl)Cl (stereo not drawn),10.8,-15.9,-8.55,12.6,-17.4,-6.6%
CN(C(=O)c1ccncc1)c1ccccc1,-11.4,-33.1,-14.1,3.85,-31.1,8.5%
CCC(c1ccccc1)c1cc(C(C)(C)C)cc(C(C)(C)C)c1O (stereo not drawn),31.9,-36,-15.4,-2.25,25.4,0.95%
CCC1=C(O)C(=O)C(C)(C)C1=O,-5.85,-5.2,-3.15,-2.7,15.9,9.45%
CCCCCCCSCC1OC(n2cnc3c(N)ncnc32)C(O)C1O (stereo not drawn),3.35,11.1,11.4,5.5,3.1,9.3%
CCOc1c(C(=O)O)cnc2ccccc12,-6.2,19.5,-6.2,-38.9,-19.6,-0.75%
O=C1CSC(c2cccs2)N1CCN1C(=O)CSC1c1cccs1 (stereo not drawn),4.65,-2.1,-6.2,-6.75,1.1,-0.25%
C=C1C(=O)OC2C1CCC1(C)CC(Br)C(=O)C(C)C21 (stereo not drawn),1.7,-1.1,13.9,2.1,-5.85,-4.65%
O=C(NNC(=O)c1cccc2ccccc12)c1ccccc1F,-16.6,-12.6,-13.9,1.35,-11.6,-15.9%
